Experimental findings from PubChem BioAssay AID2501 (Southern Research Specialized Biocontainment Screening …, 2010) are described below.

Molecules are shown by their SMILES. Screen size: about 2,200 compounds; about 1,200 (55%) were called active. Cut-off not given; nearly all actives show IC50 up to about 92 µM. The set was probably picked from earlier hits. The list shows a part of the results.

A short description of the assay: counter assay for TAg ATPase ADP read-out – biochemical, ADP-Hunter, fluorescence, counter-screen (AID 2501).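 Further: purified T antigen ATPase.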 As to conditions: series mostly up to 100 µM.
With `CC1CN=C(Nc2ccc(N(C)C)cc2)S1` (configuration not stated), the IC50 is 7.09 µM (active).

With `Cc1cc(C=C2C(=O)N(C)C(=S)N(C)C2=O)c(C)n1-c1ccncc1`, the IC50 result was “inactive”.

Take `CCN1C(=O)/C(=C\c2ccc([N+](=O)[O-])s2)C(=O)NC1=S`: the IC50 entry was “inactive”.

With `O=C1NC(=S)NC(=O)C1=Cc1ccc2c(c1)CCN2CCCCl`, the IC50 result is “inactive”.

For the compound `NS(=O)(=O)c1ccc(-c2ccc(C=C3C(=O)NC(=S)NC3=O)o2)cc1`, the IC50 entry is “inactive”.

In the case of `CCOc1ccccc1N1C(=O)NC(=O)/C(=C/c2ccc3c4c(cccc24)CC3)C1=O`, the IC50 result is “inactive”.

For the compound `O=C1NC(=O)N(c2ccccc2)C(=O)/C1=C\c1ccc2c3c(cccc13)CC2`, the IC50 result is “inactive”.

Regarding `Cc1ccccc1-n1c(C)cc(/C=C2/C(=O)NC(=O)N(Cc3ccco3)C2=O)c1C`, the IC50 entry was “inactive”.

In the case of `Cc1nc2cc([N+](=O)[O-])ccc2c(=O)n1-c1ccc(Br)cc1`, the IC50 entry is “inactive”.

As for `COP(=S)(OC)SCN1C(=O)c2ccccc2C1=O`, the IC50 entry is “inactive”.

In the case of `CN(c1ccc(OCC(=O)N2CCN(C/C=C/c3ccccc3)CC2)cc1)S(=O)(=O)c1cccs1`, the IC50 result is “inactive”.

Consider `C[CH2][Hg][S]c1ccccc1C(=O)O`, for which the IC50 result is “inactive”.

With `O=c1[nH]c(=S)n(-c2ccccc2F)c(O)c1C=Nc1ccc(N2CCOCC2)cc1`, the IC50 is 5.34 µM (active).

`O=c1cc(-c2ccc(O)c(O)c2)oc2c(C3O[C@H](CO)[C@@H](O)[C@H](O)[C@H]3O)c(O)cc(O)c12` (some centres not stated): the IC50 was 4.81 µM (active).

With `CN(C)c1ccc(NC(=O)CN2CCC(O)(c3ccccc3)CC2)cc1`, the IC50 was 2.88 µM (active).

As for `CN1C(=O)/C(=C/C=C/c2ccco2)C(=O)NC1=S`, the IC50 result was “inactive”.

`O=C1NC(=O)N(Cc2ccco2)C(=O)/C1=C/c1cccn1CCOc1ccccc1Cl`: the IC50 entry was “inactive”.

For the compound `CCN1C(=O)C(=C/C=C/c2ccco2)C(=O)N(CC)C1=S`, the IC50 entry is “inactive”.

Take `O=C1NC(=O)N(c2ccccc2)C(=O)/C1=C\C=C\c1ccccc1`: the IC50 entry is “inactive”.

Take `CCCN1CCc2cc(O)cc3c2[C@H]1Cc1ccc(O)c(O)c1-3`: the IC50 entry is “inactive”.

In the case of `O=c1[nH]sc2cc(F)ccc12`, the IC50 entry is “inactive”.

With `O=C1NC(=O)N(c2ccccc2)C(=O)/C1=C\c1ccc([N+](=O)[O-])s1`, the IC50 entry was “inactive”.

For `Cc1ccc(N2C(=O)NC(=O)/C(=C/c3ccc(-c4ccc(C(=O)O)c(Cl)c4)o3)C2=O)cc1`, the IC50 result was “inactive”.

Turning to `COc1cc2c(cc1O)CC[n+]1cc3c(OC)c(OC)ccc3cc1-2`, the IC50 is 4.22 µM (active).

Regarding `O=C1NC(=O)C(=Cc2ccc(OCCOc3ccc([N+](=O)[O-])cc3)cc2)C(=O)N1`, the IC50 result is “inactive”.

Turning to `C=CCN1C(=O)/C(=C/c2cc(C)n(-c3cccnc3)c2C)C(=O)NC1=S`, the IC50 result is “inactive”.

`CN1CCc2cc(O)cc3c2[C@H]1Cc1ccc(O)c(O)c1-3`: the IC50 result is “inactive”.

As for `COc1ccc(CN2C(=O)NC(=O)/C(=C/c3ccc([N+](=O)[O-])o3)C2=O)cc1`, the IC50 entry was “inactive”.

`COc1ccc(-n2c(/C=C/c3ccc(O)c(O)c3)nc3ccccc3c2=O)cc1`: the IC50 is 24.2 µM (active).

For the compound `O=C1NC(=O)N(c2ccc(Br)cc2)C(=O)/C1=C/c1ccsc1`, the IC50 result was “inactive”.

Turning to `CCOc1cccc(OCC)c2c(C)[n+](CC3CCCO3)c(C)c1-2` (configuration not stated), the IC50 entry was “inactive”.

As to `CN1C(=O)NC(=O)/C(=C/c2ccc([N+](=O)[O-])o2)C1=O`, the IC50 entry was “inactive”.

Consider `NS(=O)(=O)c1ccc(-c2ccc(C=C3C(=O)NC(=O)NC3=O)o2)cc1`, for which the IC50 result is “inactive”.

In the case of `COc1cc(/C=C2\C(=O)NC(=O)N(CCc3ccc(F)cc3)C2=O)ccc1O`, the IC50 was 6.23 µM (active).

`COc1ccc(N2C(=O)/C(=C/c3ccc(C)o3)C(=O)NC2=S)c(OC)c1`: the IC50 result is “inactive”.

As to `O=C1NC(=O)N(CCc2ccc(F)cc2)C(=O)/C1=C/c1ccco1`, the IC50 result is “inactive”.

Consider `COc1cccc(C(=O)NC2CC3CCCC(C2)N3CC(=O)Nc2ccc(N(C)C)cc2)c1` (configuration not stated), for which the IC50 is 3.14 µM (active).

Consider `COc1ccc(CN2C(=O)NC(=O)/C(=C/c3ccoc3)C2=O)cc1`, for which the IC50 result was “inactive”.

For `O=c1c2ccccc2[se]n1-c1ccccc1`, the IC50 was 10.9 µM (active).

On to `O=c1cc(-c2ccc(O)c(O)c2)oc2cc(O)cc(O)c12`, for which the IC50 was 8.07 µM (active).

Take `CCOC(=O)CSCCOc1ccc(C=C2C(=O)NC(=O)NC2=O)cc1OC`: the IC50 entry is “inactive”.

Consider `C[C@]12CC[C@@H]3c4ccc(O)c(O)c4CC[C@H]3[C@@H]1CC[C@@H]2O`, for which the IC50 entry is “inactive”.

For `CCC(C)N1C(=O)NC(=O)C2(Cc3c(ccc4ccccc34)N(C)C2)C1=O` (configuration not stated), the IC50 is 23.3 µM (active).

As to `CCCNC(=O)N1C2CCC1CC(O)(c1cccnc1)C2` (configuration not stated), the IC50 result is “inactive”.

As for `COc1ccc(/C=C2/C(=O)NC(=O)N(Cc3ccco3)C2=O)cc1`, the IC50 entry was “inactive”.

`O=C1NC(=S)NC(=O)C1=Cc1cccn1-c1ccc(O)cc1`: the IC50 result is “inactive”.

Take `N/C(=N\[N+](=O)[O-])N/N=C/c1ccc(O)cc1`: the IC50 was 2.93 µM (active).

`O=C1NC(=O)C(=Cc2csc3ccccc23)C(=O)N1`: the IC50 entry was “inactive”.

Take `CCN1CCN(c2ccc(N)cc2C)CC1`: the IC50 is 4 µM (active).

In the case of `Cc1ccc(N2C(=O)NC(=O)/C(=C\C=C\c3ccco3)C2=O)cc1C`, the IC50 entry was “inactive”.

For `CCOc1ccc(N2C(=O)NC(=O)/C(=C\c3ccccc3[N+](=O)[O-])C2=O)cc1`, the IC50 result was “inactive”.

For the compound `Cc1ccc2c(c1)=C/C(=C\c1c(O)[nH]c(=O)[nH]c1=O)C(=O)N=2`, the IC50 result is “inactive”.

In the case of `O=C1NC(=O)C(=Cc2ccc(-c3cc(Cl)ccc3[N+](=O)[O-])o2)C(=O)N1`, the IC50 entry was “inactive”.

Consider `Oc1cc2c(cc1O)[C@H]1c3ccccc3CN[C@@H]1CC2`, for which the IC50 entry is “inactive”.

Consider `O=c1c(O)c(-c2ccc(O)c(O)c2)oc2cc(O)cc(O)c12`, for which the IC50 is 98.5 µM (active).

Turning to `C=C1C(=O)O[C@H]2[C@H]1[C@H](OC(=O)CC(=O)O[C@@H]1C[C@@H](C)[C@@H]3C=CC(=O)[C@@]3(C)[C@H]3OC(=O)C(=C)[C@H]13)C[C@@H](C)[C@H]1C=CC(=O)[C@]12C`, the IC50 entry is “inactive”.

As for `CCc1c(C)nc(N)nc1N1N=C1SC(C(C)=O)C(C)=O`, the IC50 entry was “inactive”.

With `O=C1NC(=O)N(c2ccccc2)C(=O)/C1=C/c1ccc([N+](=O)[O-])s1`, the IC50 entry is “inactive”.

Consider `NC(N)=Nc1ccc2[nH]c3c(c2c1)C[C@@]1(O)[C@H]2Cc4ccc(O)c5c4[C@@]1(CCN2CC1CC1)[C@H]3O5`, for which the IC50 entry was “inactive”.

In the case of `CN(C)[C@@H]1C(=O)C(C(N)=O)=C(O)[C@@]2(O)C(=O)C3=C(O)c4c(O)cccc4[C@@](C)(O)[C@H]3[C@H](O)[C@@H]12`, the IC50 entry was “inactive”.

`O=C1NC(=O)C(=Cc2ccccc2OCCOc2ccc([N+](=O)[O-])cc2)C(=O)N1`: the IC50 result was “inactive”.

For `O=C(O)CCC(=O)NCCC1=c2ccccc2=N/C1=C\c1c(O)n(Cc2ccc(F)cc2)c(=S)[nH]c1=O`, the IC50 result is “inactive”.
